Results on 28 compounds are retold here after PubChem BioAssay (NCATS).

Inconclusive results are not listed. A number with no mark means an inactive call. Active and inactive are the calls of the source. The call rests on the fitted dose curve; in most records, active means well fitted curve in the direction sought with a large enough effect; inconclusive means small, poorly fitted or top-dose-only effect, or another doubt; inactive means no such curve, though single readings can be large; an effect the other way counts as inactive or inconclusive.

In assay [1] the target is Rap guanine nucleotide exchange factor 3 (Homo sapiens) (UniProt O95398). As to the kind of experiment: Confirmatory qHTS for antagonist of cAMP-regulated guanine nucleotide exchange factor 3 (EPAC1) (AID 1645880). Further: nearly all actives have a fitted effect of over 55% in size. Further: potency means the concentration at half of the fitted maximal effect. In short, it runs like this:
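Nucleotide exchange uses 100 nM EPAC1, 250 nM RAP1B-BODIPY-GDP and 50 uM GDP, with compounds in a concentration-titration series. After 5 min at room temperature, fluorescence (480 nm ex/540 nm em) is read every 5 min for 30 min. Data are normalized to control ATA and DMSO.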
(qHTS replaces the single test concentration by a dilution series.)

Assay [2] has the same target. As to the kind of experiment: Confirmatory qHTS for agonist of cAMP-regulated guanine nucleotide exchange factor 3 (EPAC1) (AID 1645881).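 Further: EPAC1 catalysed release of BODIPY-GDP from Rap1B seen as fluorescence loss; 100% = effect of cAMP agonist control; nearly all actives have a fitted effect of over 75% in size.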
The target in assay [3] is Rap guanine nucleotide exchange factor 4 (Homo sapiens) (UniProt Q8WZA2). As to the kind of experiment: Confirmatory qHTS for agonist of cAMP-regulated guanine nucleotide exchange factor 4 (EPAC2) (AID 1645884).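 Further: nucleotide exchange releases bodipy-GDP from Rap1 and this lowers its fluorescence; nearly all actives have a fitted effect of over 65% in size.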 Further: potency means the concentration at half of the fitted maximal effect. On activation: on the % scale 0 is the no-effect control and ±100 the full control effect.
Chain of Rap guanine nucleotide exchange factor 4 (Homo sapiens) (Q8WZA2 whole entry, looked up): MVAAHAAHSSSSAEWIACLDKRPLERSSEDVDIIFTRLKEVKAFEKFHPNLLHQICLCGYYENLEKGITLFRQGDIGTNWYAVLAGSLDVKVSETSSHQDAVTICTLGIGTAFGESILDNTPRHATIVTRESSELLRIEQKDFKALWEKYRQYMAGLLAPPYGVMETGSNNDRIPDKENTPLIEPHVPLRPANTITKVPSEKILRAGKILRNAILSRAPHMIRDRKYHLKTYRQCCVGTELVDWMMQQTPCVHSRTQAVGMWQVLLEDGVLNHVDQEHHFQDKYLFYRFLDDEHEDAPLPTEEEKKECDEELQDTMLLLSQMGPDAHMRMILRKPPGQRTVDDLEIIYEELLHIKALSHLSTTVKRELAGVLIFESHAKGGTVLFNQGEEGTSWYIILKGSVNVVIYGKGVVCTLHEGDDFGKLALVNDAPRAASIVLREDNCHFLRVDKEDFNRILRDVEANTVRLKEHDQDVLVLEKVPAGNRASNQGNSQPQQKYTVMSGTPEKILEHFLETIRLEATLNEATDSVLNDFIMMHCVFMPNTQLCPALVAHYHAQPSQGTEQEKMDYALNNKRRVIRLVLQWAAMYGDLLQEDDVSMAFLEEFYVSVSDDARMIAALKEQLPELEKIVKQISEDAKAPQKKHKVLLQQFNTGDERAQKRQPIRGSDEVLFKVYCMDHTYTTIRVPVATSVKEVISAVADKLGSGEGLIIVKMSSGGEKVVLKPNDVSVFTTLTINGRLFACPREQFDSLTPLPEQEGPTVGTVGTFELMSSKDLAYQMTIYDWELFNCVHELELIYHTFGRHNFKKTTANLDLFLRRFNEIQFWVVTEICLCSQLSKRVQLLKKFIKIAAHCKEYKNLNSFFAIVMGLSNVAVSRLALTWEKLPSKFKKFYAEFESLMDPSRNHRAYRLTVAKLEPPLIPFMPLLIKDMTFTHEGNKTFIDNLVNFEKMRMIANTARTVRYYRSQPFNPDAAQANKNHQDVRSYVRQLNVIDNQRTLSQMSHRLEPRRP
The target is the same in assay [4]. As to the kind of experiment: Confirmatory qHTS for antagonist of cAMP-regulated guanine nucleotide exchange factor 4 (EPAC2) (AID 1645885). Further: nearly all actives have a fitted effect of over 25% in size. Further: potency means the concentration at half of the fitted maximal effect. On activity change, negative = inhibition: on the % scale 0 is the no-effect control and ±100 the full control effect.
Assay [5] addresses Rap guanine nucleotide exchange factor 3 (Homo sapiens) (UniProt O95398). As to the kind of experiment: Counterscreen qHTS for antagonist of cAMP-regulated guanine nucleotide exchange factor 3 (EPAC1) (AID 1645888).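 Further: fluorescence loss as bound BODIPY-GDP is released from Rap1B; % of control where 0% means no effect.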 In short, it runs like this:
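Rap1B-BODIPY-GDP 250 nM + GDP 50 uM; cpds 7-pt, final 9.74 nM–152 uM (activator mode) or from 7.32 nM upwards (inhibitor mode); RT; FI 480/540 nm at 5 and 30 min, then ± cAMP, reread.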
A general note: The purpose of a counterscreen is to sort out artefacts and off-target activity.

Chain of Rap guanine nucleotide exchange factor 3 (Homo sapiens) (O95398 whole entry, looked up): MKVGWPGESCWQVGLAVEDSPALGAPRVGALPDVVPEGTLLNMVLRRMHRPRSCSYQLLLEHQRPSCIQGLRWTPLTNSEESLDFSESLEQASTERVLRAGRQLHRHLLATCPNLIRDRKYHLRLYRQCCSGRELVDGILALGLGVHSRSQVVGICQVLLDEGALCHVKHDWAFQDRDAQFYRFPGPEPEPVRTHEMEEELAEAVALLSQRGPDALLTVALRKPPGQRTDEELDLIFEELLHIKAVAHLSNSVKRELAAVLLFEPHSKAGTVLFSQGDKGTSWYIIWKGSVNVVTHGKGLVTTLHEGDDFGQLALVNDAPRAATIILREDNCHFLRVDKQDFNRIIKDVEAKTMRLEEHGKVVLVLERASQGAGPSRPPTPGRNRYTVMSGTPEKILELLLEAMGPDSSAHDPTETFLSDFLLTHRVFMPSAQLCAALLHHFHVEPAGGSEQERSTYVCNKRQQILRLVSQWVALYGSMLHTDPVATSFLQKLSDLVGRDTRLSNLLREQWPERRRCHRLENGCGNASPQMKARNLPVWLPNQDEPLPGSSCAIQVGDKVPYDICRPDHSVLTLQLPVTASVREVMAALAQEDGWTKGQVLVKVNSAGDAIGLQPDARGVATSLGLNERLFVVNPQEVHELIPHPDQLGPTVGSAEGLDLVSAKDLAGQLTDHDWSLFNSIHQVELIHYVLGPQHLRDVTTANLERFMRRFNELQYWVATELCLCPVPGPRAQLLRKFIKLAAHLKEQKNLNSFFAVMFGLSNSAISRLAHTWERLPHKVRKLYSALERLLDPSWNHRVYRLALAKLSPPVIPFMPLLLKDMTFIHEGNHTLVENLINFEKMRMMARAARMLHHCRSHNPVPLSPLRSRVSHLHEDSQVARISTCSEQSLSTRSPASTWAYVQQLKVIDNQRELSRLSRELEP

In the case of `Cc1cc(-c2cc(F)cc3c2OC(CNC(=O)CCn2cncn2)C3)ccc1F` (centres undefined), the Potency result in assay [1], in assay [2], in assay [3] and in assay [4] was “inactive” throughout.

On to `Cc1nc2ccccc2c(=O)n1/N=C/c1ccccc1O`, for which the Potency in assay [1] is 35.5 µM (active). The Potency result in assay [2] and in assay [4] was “inactive” in each case. The activation in assay [3] is 1.94% [at 17.1 µM, percent relative to cAMP agonist control].

Consider `COc1ccc(CCn2c(=N)c(S(=O)(=O)c3ccc(C)cc3)cc3c(=O)n4ccccc4nc32)cc1`, for which the Potency in assay [1] was 79.4 µM (active). Besides, the Potency result in assay [2] and in assay [4] was “inactive” in each case. Moreover, the activation in assay [3] is -30.1% [at 17.1 µM, percent relative to cAMP agonist control].

Regarding `CCOC(=O)[C@H](CCc1ccccc1)N[C@@H](C)C(=O)N1[C@@H](C(=O)O)C[C@@H]2CCC[C@@H]21`, the Potency entry in assay [1], in assay [2], in assay [3] and in assay [4] was “inactive” in each case.

On to `Cc1cccc(Nc2c([N+](=O)[O-])c(=O)oc3ccccc23)c1`, for which the Potency result in assay [1], in assay [2], in assay [3], in assay [4] and in assay [5] was “inactive” throughout.

In the case of `Cc1cccc(C)c1OCC(=O)N(Cc1ccco1)Cc1ccco1`, the Potency entry in assay [1], in assay [2], in assay [3] and in assay [4] was “inactive” in each case.

For the compound `NC(=O)Nc1ccc(/C=C2\C=Cc3ccccc32)cc1`, the Potency result in assay [1], in assay [2] and in assay [3] was “inactive” each time. The Potency in assay [4] was 44.1 µM (active).

With `Cc1ccc(C)c(N2CCN(C(=O)CCc3nc(-c4ccc(Cl)cc4)no3)CC2)c1`, the Potency entry in assay [1], in assay [2], in assay [3] and in assay [4] was “inactive” throughout.

For the compound `C(=C\c1nccc2ccccc12)/c1ccc(N2CCOCC2)cc1`, the Potency entry in assay [1], in assay [2], in assay [3] and in assay [4] was “inactive” throughout.

With `COc1ccc(SC[C@H](C)CN2CC[C@H](C)CCC2=O)cc1`, the Potency entry in assay [1], in assay [2], in assay [3] and in assay [4] was “inactive” each time.

Consider `COc1ccc(OC)c2c(/C=C/c3c(C)[nH]c4ccccc34)ccnc12`, for which the Potency entry in assay [1], in assay [2], in assay [3] and in assay [4] was “inactive” each time.

Consider `COc1ccc(N2CCN(C3CCCCC3NS(=O)(=O)c3ccccc3)CC2)cc1` (centres undefined), for which the Potency result in assay [1], in assay [2] and in assay [3] was “inactive” in each case. The Potency in assay [4] was 16.9 µM (active).

Regarding `CN(CC(=O)O)c1ccc(/C=C/c2ccnc3ccccc23)cc1`, the Potency result in assay [1], in assay [2] and in assay [3] was “inactive” throughout. The Potency in assay [4] was 55.5 µM (active).

As for `CN(Cc1cccc2ncccc12)C(=O)c1cnn(-c2nccc(-c3ccccc3F)n2)c1C1CC1`, the Potency result in assay [1], in assay [2] and in assay [3] was “inactive” each time. Also, the Potency in assay [4] is 15.6 µM (active).

Turning to `CCC(C(=O)Nc1cc(OC)ccc1OC)n1nc(-c2ccccc2)c2c(c1=O)CCCC2` (centres undefined), the Potency result in assay [1], in assay [2], in assay [3] and in assay [4] was “inactive” throughout.

As to `COc1cccc(-c2nc3cc(SC)ccc3cc2CN(C(=O)c2sccc2C)C2CC2)c1`, the Potency result in assay [1], in assay [2] and in assay [3] was “inactive” in each case. In assay [4], the Potency is 31.2 µM (active).

On to `COc1ccc(C(=O)NC2CCCc3ccccc32)c(OC)c1OC` (centres undefined), for which the Potency entry in assay [1], in assay [2] and in assay [4] was “inactive” throughout. In assay [3], the activation was 0% [at 17.1 µM, percent relative to cAMP agonist control].

Consider `O=C(C[N+]12CN3CN(CN(C3)C1)C2)c1ccc(I)cc1`, for which the Potency result in assay [1], in assay [2], in assay [3] and in assay [4] was “inactive” each time.

`CN(C)c1ccc(/C=C/c2ccnc3ccc4ccccc4c23)cc1`: the Potency in assay [1] was 49.8 µM (active); in assay [4] it was 55.5 µM (active). Also, the Potency result in assay [2] and in assay [3] was “inactive” throughout.

As to `COC(=O)c1cn(C(=O)c2ccc(OC)cc2)c2ccccc12`, the Potency entry in assay [1], in assay [2] and in assay [4] was “inactive” in each case. Besides, in assay [3], the Potency was 31.6 µM (active).

Consider `CCCCCCc1ccc(N2C[C@H](Cc3ccccc3)[C@@H](CC(=O)Nc3ccccc3)C2=O)cc1`, for which the Potency result in assay [1], in assay [2], in assay [3] and in assay [4] was “inactive” each time.

Regarding `CC(=O)c1ccc(NC(=O)CC2Nc3cccc4cccc(c34)NC2=O)cc1` (centres undefined), in assay [1], the Potency was 75.7 µM (active). Moreover, the Potency result in assay [2], in assay [3] and in assay [4] was “inactive” in each case.

As for `CC(SC1=NCCN1S(=O)(=O)c1ccc(F)cc1)c1ccccc1` (centres undefined), the Potency result in assay [1], in assay [2], in assay [3] and in assay [5] was “inactive” each time. Further, in assay [4], the Potency was 12 µM (active).

Regarding `CCOC(=O)C1CCCCN1C(=O)c1oc2c(Cl)cc(C)cc2c1C` (centres undefined), the Potency entry in assay [1], in assay [2], in assay [3], in assay [4] and in assay [5] was “inactive” each time.

Consider `COC(=O)c1c(SC)nc2ccccc2c1OCc1cccc(C)c1`, for which the Potency entry in assay [1], in assay [2], in assay [3], in assay [4] and in assay [5] was “inactive” in each case.

On to `COc1ccc(C2=Cc3ccccc3C(CC(=O)C3CC3)N2c2ccc(C#CCCO)cc2)cc1` (centres undefined), for which the Potency result in assay [1], in assay [2] and in assay [4] was “inactive” each time. For the same compound, the activation in assay [3] is 14.6% [at 17.1 µM, percent relative to cAMP agonist control]. The activity change, negative = inhibition in assay [5] was -1.57% [at 30.8 µM].

For the compound `OCc1cccc(-c2cnc3c(Nc4cccc(OC(F)(F)C(F)F)c4)nccn23)c1`, the Potency entry in assay [1], in assay [2] and in assay [4] was “inactive” throughout. Further, the activation in assay [3] was -0.754% [at 17.1 µM, percent relative to cAMP agonist control]. Moreover, in assay [5], the activity change, negative = inhibition was 9.1% [at 30.8 µM].

Consider `CC1Cc2nc(SCC(=O)OCc3ccccc3)n(C)c(=O)c2S1` (centres undefined), for which the Potency result in assay [1], in assay [2] and in assay [4] was “inactive” each time. Moreover, in assay [3], the activation was 3.71% [at 17.1 µM, percent relative to cAMP agonist control]. In addition, the activity change, negative = inhibition in assay [5] is 9.81% [at 30.8 µM].
